# From the supplement of paper PMC11732987, “Enantioselective OTUD7B fragment discovery through chemoproteomics screening and high-throughput optimisation” (Communications Chemistry, 2025)
# Values without a mark were called inactive.
# Tests used:
# Assay in all cases: log2 ratio of Biotin-Ahx-Ub-VS probe labelling (fragment/DMSO); higher = less target engagement (more negative = stronger competition), active = hit call of the paper (q ≤ 0.05, log2 ratio ≤ -1)
# Conditions in all cases: compound concentration: 200 uM; treatment time: 3 h
# OTUD6B = molecular target: T1, OTUD6B (UniProt Q8N6M0)
# T1 sequence (whole entry): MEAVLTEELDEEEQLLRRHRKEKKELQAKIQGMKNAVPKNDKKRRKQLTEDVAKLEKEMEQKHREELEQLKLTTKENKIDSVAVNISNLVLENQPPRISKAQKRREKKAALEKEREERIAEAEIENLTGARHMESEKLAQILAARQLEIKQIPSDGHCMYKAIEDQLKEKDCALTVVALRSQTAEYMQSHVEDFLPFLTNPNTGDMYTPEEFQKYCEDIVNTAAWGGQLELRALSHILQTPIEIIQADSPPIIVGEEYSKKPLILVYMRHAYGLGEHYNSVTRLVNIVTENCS
# How it was run: (§1)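 Using Biotin-Ahx-Ub-VS at 0.5 µM final for 1 h, DUBs were labelled in HEK293T lysate (495 µg per sample) that had first been treated in triplicate with fragment at 200 µM or vehicle for 3 h. NeutrAvidin enrichment, LysC and trypsin digestion and diaPASEF LC-MS/MS followed. Spectronaut label-free quantities were global-median-normalised. Values are average log2 fragment/vehicle ratios by unpaired t-test, using proteins with ≥2 unique peptides.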
# OTUD7B = molecular target: T2, OTUD7B (UniProt Q6GQQ9)
# T2 sequence (whole entry): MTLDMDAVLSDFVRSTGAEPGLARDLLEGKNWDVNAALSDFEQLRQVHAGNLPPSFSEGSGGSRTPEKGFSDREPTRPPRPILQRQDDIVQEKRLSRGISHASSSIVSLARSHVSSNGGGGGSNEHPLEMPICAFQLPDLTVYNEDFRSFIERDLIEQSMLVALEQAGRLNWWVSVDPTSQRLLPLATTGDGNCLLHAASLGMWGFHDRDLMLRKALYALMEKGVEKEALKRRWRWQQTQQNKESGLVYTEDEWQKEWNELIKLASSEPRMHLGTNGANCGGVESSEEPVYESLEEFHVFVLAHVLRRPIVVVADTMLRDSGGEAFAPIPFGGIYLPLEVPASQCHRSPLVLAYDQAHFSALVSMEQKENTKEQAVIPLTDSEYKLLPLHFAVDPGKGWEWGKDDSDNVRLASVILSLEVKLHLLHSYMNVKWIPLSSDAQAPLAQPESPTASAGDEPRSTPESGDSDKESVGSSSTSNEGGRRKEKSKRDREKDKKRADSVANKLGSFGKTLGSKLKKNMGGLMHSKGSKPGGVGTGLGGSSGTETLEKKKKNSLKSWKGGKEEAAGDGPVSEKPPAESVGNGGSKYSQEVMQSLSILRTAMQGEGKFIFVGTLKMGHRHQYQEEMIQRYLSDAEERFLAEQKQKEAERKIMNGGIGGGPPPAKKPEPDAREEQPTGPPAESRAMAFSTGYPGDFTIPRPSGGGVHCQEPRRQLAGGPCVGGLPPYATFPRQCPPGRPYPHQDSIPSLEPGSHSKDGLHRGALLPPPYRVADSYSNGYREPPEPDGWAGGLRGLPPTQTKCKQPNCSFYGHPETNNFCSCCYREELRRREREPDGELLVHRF
# How it was run: as §1
# PRPF8 = PRPF8 (UniProt Q6P2Q9)
# How it was run: as §1
# PSMD7 = molecular target: T3, PSMD7 (UniProt P51665)
# T3 sequence (whole entry): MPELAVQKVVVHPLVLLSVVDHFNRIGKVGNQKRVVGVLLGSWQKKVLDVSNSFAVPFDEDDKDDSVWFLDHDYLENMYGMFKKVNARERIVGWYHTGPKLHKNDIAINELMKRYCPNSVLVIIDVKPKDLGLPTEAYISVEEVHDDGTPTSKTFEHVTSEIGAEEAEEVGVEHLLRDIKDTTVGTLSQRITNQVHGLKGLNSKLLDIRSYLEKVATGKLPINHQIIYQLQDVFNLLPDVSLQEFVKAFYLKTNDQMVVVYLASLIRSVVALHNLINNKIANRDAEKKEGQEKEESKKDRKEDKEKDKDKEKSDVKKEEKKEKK
# How it was run: as §1
# UCHL1 = UCHL1 (UniProt P09936)
# How it was run: as §1
# UCHL3 = molecular target: T4, UCHL3 (UniProt P15374)
# T4 sequence (whole entry): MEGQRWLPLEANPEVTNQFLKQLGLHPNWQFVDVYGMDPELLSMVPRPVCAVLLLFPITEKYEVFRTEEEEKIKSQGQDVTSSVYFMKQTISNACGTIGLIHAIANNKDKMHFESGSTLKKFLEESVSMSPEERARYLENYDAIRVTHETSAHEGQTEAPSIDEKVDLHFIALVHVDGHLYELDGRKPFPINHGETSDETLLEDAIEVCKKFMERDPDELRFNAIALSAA
# How it was run: as §1
# UCHL5 = molecular target: T5, UCHL5 (UniProt Q9Y5K5)
# T5 sequence (whole entry): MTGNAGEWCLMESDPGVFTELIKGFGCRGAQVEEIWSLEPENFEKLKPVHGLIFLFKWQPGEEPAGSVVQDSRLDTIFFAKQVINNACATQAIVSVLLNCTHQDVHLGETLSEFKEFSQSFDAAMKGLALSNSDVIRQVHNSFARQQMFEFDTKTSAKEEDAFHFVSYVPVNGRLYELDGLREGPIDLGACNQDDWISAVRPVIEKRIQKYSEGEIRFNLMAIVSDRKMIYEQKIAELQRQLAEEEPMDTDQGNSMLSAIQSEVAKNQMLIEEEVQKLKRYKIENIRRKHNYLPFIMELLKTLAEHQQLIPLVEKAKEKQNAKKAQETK
# How it was run: as §1
# USP10 = USP10 (UniProt Q14694)
# How it was run: as §1
# USP15 = molecular target: T6, USP15 (UniProt Q9Y4E8)
# T6 sequence (whole entry): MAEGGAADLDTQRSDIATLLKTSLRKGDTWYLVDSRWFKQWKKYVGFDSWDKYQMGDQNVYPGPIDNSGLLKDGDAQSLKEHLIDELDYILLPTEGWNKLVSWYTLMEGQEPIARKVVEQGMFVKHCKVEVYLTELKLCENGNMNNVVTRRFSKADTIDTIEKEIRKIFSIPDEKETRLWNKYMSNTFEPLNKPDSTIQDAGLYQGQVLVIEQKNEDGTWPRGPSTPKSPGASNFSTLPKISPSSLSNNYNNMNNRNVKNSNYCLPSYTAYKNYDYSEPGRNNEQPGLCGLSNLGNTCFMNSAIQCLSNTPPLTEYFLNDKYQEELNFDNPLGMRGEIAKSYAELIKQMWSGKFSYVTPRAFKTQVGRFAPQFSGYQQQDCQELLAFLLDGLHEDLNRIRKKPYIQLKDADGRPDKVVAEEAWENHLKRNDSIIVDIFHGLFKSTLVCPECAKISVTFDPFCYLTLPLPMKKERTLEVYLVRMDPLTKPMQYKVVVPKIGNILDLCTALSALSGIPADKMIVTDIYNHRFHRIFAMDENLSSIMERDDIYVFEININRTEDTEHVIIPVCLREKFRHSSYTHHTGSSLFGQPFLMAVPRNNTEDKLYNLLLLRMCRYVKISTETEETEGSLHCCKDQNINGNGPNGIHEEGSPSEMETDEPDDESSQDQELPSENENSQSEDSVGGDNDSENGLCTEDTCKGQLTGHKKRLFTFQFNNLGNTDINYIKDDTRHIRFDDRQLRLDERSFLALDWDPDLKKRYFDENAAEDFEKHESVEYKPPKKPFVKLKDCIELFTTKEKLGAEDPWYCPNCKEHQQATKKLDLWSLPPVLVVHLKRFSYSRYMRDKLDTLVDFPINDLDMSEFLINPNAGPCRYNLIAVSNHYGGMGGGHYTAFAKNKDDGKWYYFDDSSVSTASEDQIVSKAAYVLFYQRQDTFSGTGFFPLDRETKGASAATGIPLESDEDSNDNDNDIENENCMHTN
# How it was run: as §1
# USP16 = USP16 (UniProt Q9Y5T5)
# How it was run: as §1
# Sequence of USP10 (Q14694 whole entry): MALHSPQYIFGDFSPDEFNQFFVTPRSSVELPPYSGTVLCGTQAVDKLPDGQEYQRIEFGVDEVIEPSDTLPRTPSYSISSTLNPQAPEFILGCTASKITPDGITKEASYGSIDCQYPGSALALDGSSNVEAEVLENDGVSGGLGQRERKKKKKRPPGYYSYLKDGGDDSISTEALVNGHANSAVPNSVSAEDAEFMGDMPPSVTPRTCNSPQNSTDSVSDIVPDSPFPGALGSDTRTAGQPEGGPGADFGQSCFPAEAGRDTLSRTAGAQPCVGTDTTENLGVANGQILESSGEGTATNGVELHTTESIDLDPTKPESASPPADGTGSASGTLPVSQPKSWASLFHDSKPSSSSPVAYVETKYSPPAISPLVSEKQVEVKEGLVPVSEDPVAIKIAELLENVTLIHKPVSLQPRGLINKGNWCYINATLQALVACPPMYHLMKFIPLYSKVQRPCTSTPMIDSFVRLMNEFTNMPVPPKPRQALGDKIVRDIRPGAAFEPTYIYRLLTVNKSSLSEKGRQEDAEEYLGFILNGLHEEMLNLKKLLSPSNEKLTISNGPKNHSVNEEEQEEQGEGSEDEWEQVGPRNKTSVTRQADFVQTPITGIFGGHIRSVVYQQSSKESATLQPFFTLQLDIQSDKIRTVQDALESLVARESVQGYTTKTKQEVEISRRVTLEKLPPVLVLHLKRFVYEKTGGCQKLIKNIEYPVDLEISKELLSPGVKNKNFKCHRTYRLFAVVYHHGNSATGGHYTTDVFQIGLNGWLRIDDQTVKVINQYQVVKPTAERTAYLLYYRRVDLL
# Sequence of UCHL1 (P09936 whole entry, looked up): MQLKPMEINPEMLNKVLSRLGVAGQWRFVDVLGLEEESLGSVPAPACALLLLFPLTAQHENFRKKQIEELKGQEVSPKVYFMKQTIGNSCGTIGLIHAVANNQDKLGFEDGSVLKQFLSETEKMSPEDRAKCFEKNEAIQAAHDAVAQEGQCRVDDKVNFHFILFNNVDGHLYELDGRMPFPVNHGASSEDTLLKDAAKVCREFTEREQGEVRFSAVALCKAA
# Sequence of USP16 (Q9Y5T5 whole entry, looked up): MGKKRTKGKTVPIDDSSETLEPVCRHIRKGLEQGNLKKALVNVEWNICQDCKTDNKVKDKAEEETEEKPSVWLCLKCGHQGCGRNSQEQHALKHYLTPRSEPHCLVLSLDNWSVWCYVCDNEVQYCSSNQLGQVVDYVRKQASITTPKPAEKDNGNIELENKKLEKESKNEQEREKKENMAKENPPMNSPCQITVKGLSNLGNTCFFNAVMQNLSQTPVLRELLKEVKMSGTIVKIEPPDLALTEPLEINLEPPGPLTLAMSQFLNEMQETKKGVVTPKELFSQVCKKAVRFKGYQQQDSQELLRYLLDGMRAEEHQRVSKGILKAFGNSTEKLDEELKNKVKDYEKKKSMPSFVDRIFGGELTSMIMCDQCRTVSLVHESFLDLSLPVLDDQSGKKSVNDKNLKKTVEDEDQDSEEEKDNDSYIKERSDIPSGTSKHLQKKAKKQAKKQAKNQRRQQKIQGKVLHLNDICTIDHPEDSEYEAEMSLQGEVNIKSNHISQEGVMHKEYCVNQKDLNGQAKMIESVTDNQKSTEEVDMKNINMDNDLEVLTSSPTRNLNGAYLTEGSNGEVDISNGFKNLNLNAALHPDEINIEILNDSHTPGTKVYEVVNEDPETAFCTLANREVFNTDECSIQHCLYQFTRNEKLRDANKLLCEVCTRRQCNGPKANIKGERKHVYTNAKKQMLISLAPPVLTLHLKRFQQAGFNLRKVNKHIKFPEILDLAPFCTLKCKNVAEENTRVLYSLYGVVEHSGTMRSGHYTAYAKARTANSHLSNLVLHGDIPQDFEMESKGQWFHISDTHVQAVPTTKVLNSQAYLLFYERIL
compound,measurement,setting,value
Cl.O=C(CCl)NC1(c2ncccn2)CCC1,log2 ratio of Biotin-Ahx-Ub-VS probe labelling,OTUD6B,0.0771
same,log2 ratio of Biotin-Ahx-Ub-VS probe labelling,OTUD7B,-0.227
same,log2 ratio of Biotin-Ahx-Ub-VS probe labelling,PRPF8,-0.0462
same,log2 ratio of Biotin-Ahx-Ub-VS probe labelling,PSMD7,-0.289
same,log2 ratio of Biotin-Ahx-Ub-VS probe labelling,UCHL1,-1.41 (active)
same,log2 ratio of Biotin-Ahx-Ub-VS probe labelling,UCHL3,0.32
same,log2 ratio of Biotin-Ahx-Ub-VS probe labelling,UCHL5,-0.0083
same,log2 ratio of Biotin-Ahx-Ub-VS probe labelling,USP10,0.0419
same,log2 ratio of Biotin-Ahx-Ub-VS probe labelling,USP15,0.0327
same,log2 ratio of Biotin-Ahx-Ub-VS probe labelling,USP16,0.0942
